The results in this text go back to the supplement of paper PMC12067926.

For the test, the system named is Bacillus 1 (Bacillus foraminis). As to the kind of experiment: relative growth (AUC of 72 h growth curve relative to DMSO control, dAUC) (ratio); higher = more growth (less inhibition), active = hit call of the paper. Particulars: 20 µM;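 active = growth AUC significantly below the DMSO wells by Dunnett test; inactive = the rest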. As to the method:
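Environmental bacterial isolates (Iceland stream sediment and Silwood Park soil) and whole stream-sediment communities were grown in LB from a 1:100 dilution with each pesticide at 20 µM (1% DMSO). A600 was read hourly for 72 h and the area under a spline-fitted growth curve (AUC) was computed. dAUC is the mean AUC of 3 biological replicates divided by the mean AUC of the DMSO controls. Significance was tested by Dunnett's test against the DMSO control.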
In the case of `CCC(CC)Nc1c([N+](=O)[O-])cc(C)c(C)c1[N+](=O)[O-]`, the relative growth was 0.931 (inactive).
Regarding `COc1ccc(C(=CC(=O)N2CCOCC2)c2ccc(Cl)cc2)cc1OC` (mixture of isomers), the relative growth is 0.924 (inactive).
Turning to `CO/C=C(/C(=O)OC)c1ccccc1COc1cccc(C(F)(F)F)n1`, the relative growth was 1.05 (inactive).
With `Fc1ccc([C@]2(Cn3cncn3)O[C@H]2c2ccccc2Cl)cc1` (racemic), the relative growth was 0.994 (inactive).
Consider `CCSC(C)CC1CC(=O)C(/C(CC)=N/OC/C=C/Cl)=C(O)C1` (mixture of isomers), for which the relative growth is 1.06 (inactive).
For the molecule `CCCC(Cn1cncn1)c1ccc(Cl)cc1Cl` (configuration not stated), the relative growth was 1.1 (inactive).
Consider `CS(=O)(=O)c1cc(C(F)(F)F)ccc1C(=O)c1cnoc1C1CC1`, for which the relative growth is 1.02 (inactive).
On to `N#C/N=C1\SCCN1Cc1ccc(Cl)nc1`, for which the relative growth was 1.08 (inactive).
For the molecule `CCCCOC(=O)[C@H](C)Oc1ccc(Oc2ccc(C#N)cc2F)cc1`, the relative growth is 1.07 (inactive).
Take `N#Cc1nn(-c2c(Cl)cc(C(F)(F)F)cc2Cl)c(N)c1[S+]([O-])C(F)(F)F` (configuration not stated): the relative growth is 1.01 (inactive).
Regarding `CC(C)NC(=O)N1CC(=O)N(c2cc(Cl)cc(Cl)c2)C1=O`, the relative growth was 0.928 (inactive).
Consider `CNC(=O)CSP(=S)(OC)OC`, for which the relative growth is 0.911 (inactive).
For `CCC(=O)Nc1ccc(Cl)c(Cl)c1` the value was 0.957 (inactive); for `C[C@@H]1[C@@H](c2ccc(Cl)cc2)SC(=O)N1C(=O)NC1CCCCC1`, 1.06 (inactive); for `COCC(=O)N(c1c(C)cccc1C)C(C)C(=O)OC` (configuration not stated), 1.11 (inactive).
On to `Nc1c([N+](=O)[O-])ccc(Oc2ccccc2)c1Cl`, for which the relative growth was 1.02 (inactive).
For `N#CC(CCc1ccc(Cl)cc1)(Cn1cncn1)c1ccccc1` (configuration not stated) the value was 0.836 (inactive); for `CCNC(=O)NC(=O)/C(C#N)=N/OC`, 1.04 (inactive); for `COC(=O)Nc1nc2ccccc2[nH]1`, 1.1 (inactive).
For the molecule `COC(=O)NC(=S)Nc1ccccc1NC(=S)NC(=O)OC`, the relative growth was 0.942 (inactive).
With `O=C(NCCc1ncc(C(F)(F)F)cc1Cl)c1ccccc1C(F)(F)F`, the relative growth is 0.999 (inactive).
On to `O=C(Nc1ccc(F)cc1F)c1cccnc1Oc1cccc(C(F)(F)F)c1`, for which the relative growth is 1.07 (inactive).
In the case of `CC1COC(Cn2cncn2)(c2ccc(Oc3ccc(Cl)cc3)cc2Cl)O1` (configuration not stated), the relative growth was 1.11 (inactive).
For `CCOCN(C(=O)CCl)c1c(C)cccc1CC`, the relative growth was 1 (inactive).
For `CN1COCN(Cc2cnc(Cl)s2)/C1=N\[N+](=O)[O-]` the value was 1.02 (inactive).
Regarding `CC1(C)CON(Cc2ccccc2Cl)C1=O`, the relative growth was 1.03 (inactive).
For the molecule `O=C(O)c1nc(Cl)ccc1Cl`, the relative growth is 0.984 (inactive).
